Out of some 5,500 compounds screened, about 2,000 (36%) were called active. Another 18% or so got no clear call; they are omitted. No stated cut-off is given here; in the data, active means normalized growth mostly below about 0.91 (no sharp cut-off); inconclusive means no clear call, values can overlap the other calls; inactive means mostly above about 0.92. This is one part of the list.
Experiment: chemical genetic growth profiling, strain panel (AID 1159580);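 further: tested at 20 µM; growth read once vehicle control cultures reached saturation at 30 °C; 1 = growth at the plate median or of vehicle wells; lower values mean less growth of the strain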
Conditions: S. cerevisiae deletion strains, growth OD

Measured: normalized growth

CCCCS(=N)(=O)CCC(N)C(=O)O (stereo unspecified)
inactive: locus YAL013W, strain DEP1, hits give low values 0.993 | locus YAL021C, strain ccr4, hits give low values 0.983 | locus YAL026C, strain drs2, hits give low values 1 | locus YAL030W, strain snc1, hits give low values 0.997 | locus YAL040C, strain CLN3, hits give low values 0.993 | locus YBL061C, strain skt5, hits give low values 0.999 | locus YBR009C, strain hhf1, hits give low values 1.02 | locus YBR023C, strain chs3, hits give low values 0.997 | locus YBR171W, strain sec66, hits give low values 0.999 | locus YBR231C, strain swc5, hits give low values 0.998 | locus YBR279W, strain paf1, hits give low values 0.993 | locus YCL011C, strain gbp2, hits give low values 0.988 | locus YCL016C, strain dcc1, hits give low values 1 | locus YCL061C, strain MRC1 (second series), hits give low values 0.997 | locus YCL061C, strain MRC1, hits give low values 0.993 | locus YCL069W, strain vba3, hits give low values 0.992 | locus YCR088W, strain abp1, hits give low values 0.992 | locus YDL005C, strain med2, hits give low values 0.984 | locus YDL040C, strain nat1, hits give low values 0.994 | locus YDR001C, strain nth1, hits give low values 0.99 | locus YDR069C, strain doa4, hits give low values 1.01 | locus YDR137W, strain rgp1, hits give low values 0.973 | locus YDR150W, strain NUM1, hits give low values 1.01 | locus YDR159W, strain sac3, hits give low values 1.02 | locus YDR195W, strain ref2 0.994 | locus YDR297W, strain sur2, hits give low values 0.993 | locus YDR334W, strain swr1, hits give low values 0.987 | locus YDR335W, strain msn5, hits give low values 0.99 | locus YDR363W, strain ESC2, hits give low values 0.992 | locus YDR392W, strain spt3, hits give low values 0.976 | locus YEL003W, strain gim4, hits give low values 0.994 | locus YEL037C, strain rad23, hits give low values 0.99 | locus YEL061C, strain CIN8 (second series), hits give low values 0.99 | locus YER002W, strain NOP16, hits give low values 0.979 | locus YER015W, strain faa2, hits give low values 0.996 | locus YER016W, strain bim1, hits give low values 0.996 | locus YER111C, strain swi4, hits give low values 0.983 | locus YER155C, strain BEM2 (second series), hits give low values 1.01 | locus YFR010W, strain ubp6, hits give low values 0.999 | locus YGL167C, strain pmr1, hits give low values 1 | locus YGL173C, strain kem1, hits give low values 1 | locus YGL227W, strain vid30, hits give low values 0.984 | locus YGL240W, strain doc1, hits give low values 1.01 | locus YGL253W, strain hxk2, hits give low values 1 | locus YGR229C, strain SMI1, hits give low values 0.955 | locus YHR013C, strain ard1, hits give low values 0.979 | locus YHR027C, strain rpn1, hits give low values 0.99 | locus YHR030C, strain SLT2, hits give low values 0.981 | locus YHR079C, strain IRE1, hits give low values 0.98 | locus YHR142W, strain chs7, hits give low values 0.979 | locus YJL092W, strain hpr5, hits give low values 1 | locus YJL095W, strain BCK1 (second series), hits give low values 0.995 | locus YJL095W, strain BCK1, hits give low values 0.983 | locus YJL115W, strain asf1, hits give low values 0.996 | locus YJL129C, strain trk1, hits give low values 0.986 | locus YJL154C, strain vps35, hits give low values 0.993 | locus YJL164C, strain tpk1, hits give low values 0.996 | locus YJL166W, strain qcr8, hits give low values 1 | locus YJL187C, strain SWE1, hits give low values 0.994 | locus YJR066W, strain TOR1, hits give low values 0.9 | locus YJR075W, strain HOC1, hits give low values 1 | locus YKL160W, strain elf1, hits give low values 0.997 | locus YKR026C, strain gcn3, hits give low values 0.986 | locus YKR091W, strain srl3, hits give low values 0.988 | locus YLL001W, strain dnm1, hits give low values 0.993 | locus YLL026W, hits give low values 0.993 | locus YLL041C, strain sdh2, hits give low values 0.988 | locus YLR027C, strain aat2, hits give low values 0.993 | locus YLR113W, strain HOG1, hits give low values 0.99 | locus YLR221C, strain rsa3, hits give low values 0.986 | locus YLR258W, strain gsy2, hits give low values 1 | locus YLR262C, strain YPT6 (second series), hits give low values 0.998 | locus YLR320W, strain mms22, hits give low values 0.99 | locus YLR342W, strain FKS1, hits give low values 0.993 | locus YLR357W, strain rsc2, hits give low values 1 | locus YLR370C, strain arc18, hits give low values 0.99 | locus YLR384C, strain iki3, hits give low values 1.01 | locus YML120C, strain ndi1, hits give low values 0.983 | locus YMR058W, strain fet3, hits give low values 0.999 | locus YMR125W, strain sto1, hits give low values 0.99 | locus YMR129W, hits give low values 0.959 | locus YMR205C, strain PFK2, hits give low values 1.02 | locus YMR231W, strain pep5, hits give low values 0.997 | locus YMR307W, strain GAS1, hits give low values 1.01 | locus YNL071W, strain lat1, hits give low values 0.982 | locus YNL128W, strain TEP1, hits give low values 0.991 | locus YNL175C, strain NOP13, hits give low values 0.97 | locus YNL183C, strain NPR1, hits give low values 0.929 | locus YNL197C, strain WHI3, hits give low values 0.94 | locus YNL209W, strain ssb2, hits give low values 0.991 | locus YNL224C, strain SQS1, hits give low values 0.986 | locus YNL248C, strain rpa49, hits give low values 0.991 | locus YNL322C, strain KRE1 (second series), hits give low values 0.998 | locus YNR049C, strain mso1, hits give low values 0.994 | locus YOR001W, strain rrp6, hits give low values 0.974 | locus YOR070C, strain gyp1, hits give low values 0.99 | locus YOR080W, strain dia2, hits give low values 0.99 | locus YOR083W, strain WHI5 (second series), hits give low values 0.95 | locus YOR083W, strain WHI5, hits give low values 1 | locus YOR106W, strain vam3, hits give low values 1.01 | locus YOR231W, strain MKK1, hits give low values 0.988 | locus YOR265W, strain rbl2, hits give low values 0.989 | locus YOR270C, strain vph1, hits give low values 0.99 | locus YOR290C, strain snf2, hits give low values 0.949 | locus YPL051W, strain arl3, hits give low values 0.992 | locus YPL055C, strain LGE1, hits give low values 0.999 | locus YPL078C, strain atp4, hits give low values 0.994 | locus YPL106C, strain sse1, hits give low values 0.991 | locus YPL240C, strain hsp82, hits give low values 0.998 | locus YPL241C, strain CIN2, hits give low values 0.998 | locus YPL256C, strain CLN2, hits give low values 0.988
